Experimental findings from PubChem BioAssay (Tox21) are described below.

Several values for one entry are separate records, joined by “and”; a condition that tells them apart may be missing. Identical values can stand only once. Values without a mark were called inactive. Inconclusive results are not listed. Activity calls are given as the source filed them. Unless noted, calls come from the whole dose curve; as a rule, active = well fitted curve in the direction sought with a large enough effect in the repeat runs; inconclusive = weak or mixed curves; inactive = flat fitted curve, though single readings scatter.

Test [1] can be described thus: qHTS assay to test for compound auto fluorescence at 460 nm (blue) in HEK293 cell free culture (AID 720681). The gist of the method:
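Test compounds were pinned into cell-free culture medium (DMEM with 10% FBS) and fluorescence was read directly at Ex/Em 405/460 nm. Signals were expressed as fluorescence equivalents of triamterene, with DMSO vehicle as control.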

A short description of test [2]: qHTS assay to test for compound auto fluorescence at 535 nm (green) in HEK293 cell free culture (AID 720682). A digest of the protocol:
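Compounds were pin-transferred into cell-free DMEM with 10% FBS, and green fluorescence was read at excitation 485 nm and emission 535 nm. Intensities were expressed as fluorescein-equivalent values.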
(In qHTS, concentration-response curves come from the screen itself.)

Test [3] in a line: qHTS assay to test for compound auto fluorescence at 590 nm (red) in HEK293 cell free culture (AID 720683). Note: potency is the fitted concentration of half-maximal effect. A digest of the protocol: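 Tox21 10K library compounds were pinned into cell-free DMEM with 10% FBS and fluorescence was read at excitation 540 nm. Activity is expressed as Rose Bengal sodium equivalency.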
The nature of test [4]: qHTS assay to test for compound auto fluorescence at 590 nm (red) in HepG2 cell free culture (AID 720684). Note: potency is the fitted concentration of half-maximal effect. A digest of the protocol:
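Ex 540 / Em 590 nm read of compound in cell-free MEM (10% FBS). Rose Bengal sodium reference.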

Test [5] can be described thus: qHTS assay to test for compound auto fluorescence at 460 nm (blue) in HepG2 cell free culture (AID 720685). The gist of the method: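 Cell-free plates of MEM plus 10% FBS received 23 nL compound or DMSO vehicle; blue-channel (405/460 nm) intensity scored against triamterene as reference fluorophore.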
Test [6] in a line: qHTS assay to test for compound auto fluorescence at 535 nm (green) in HepG2 cell free culture (AID 720686). Note: potency is the fitted concentration of half-maximal effect.
A short description of test [7]: qHTS assay to test for compound auto fluorescence at 460 nm (blue) in HepG2 cells (AID 720687). A digest of the protocol: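 Cells (2,000/well in MEM with 10% FBS) attached overnight at 37 C, then were exposed to compound or DMSO for 1 hr at 37 C, 5% CO2. Fluorescence read at Ex/Em 405/460 nm, expressed as triamterene-equivalent signal.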
Test [8] has as its target Glucocorticoid receptor (Homo sapiens) (UniProt P04150). In words: qHTS assay to identify small molecule agonists of the glucocorticoid receptor (GR) signaling pathway (AID 720691; active = well fitted activation curve with a large enough effect in the signal ratio in the repeat runs, not every such curve was filed as active; the % refers to the signal ratio; note: potency is the fitted concentration of half-maximal effect). To be noted: GR-bla HeLa, beta-lactamase reporter ratio, 18 h; activation: at 62.4 µM (top of the series). A digest of the protocol:
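Cells: GR-bla HeLa, endogenous GR with stably integrated GRE-beta-lactamase reporter. Treatment 18 h, 37 C, compounds delivered in DMSO. Detection via LiveBLAzer B/G FRET substrate, 2 h RT, fluorescence intensity.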

For test [9] the target is unchanged. The test can be described thus: qHTS assay to identify small molecule antagonists of the glucocorticoid receptor (GR) signaling pathway (AID 720692; active = well fitted inhibition curve with a large enough effect in the signal ratio in the repeat runs, not every such curve was filed as active; the % refers to the signal ratio; note: potency is the fitted concentration of half-maximal effect). A digest of the protocol: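 Quantitative HTS in antagonist format: HeLa cells expressing endogenous GR and a stably integrated GRE-bla reporter, stimulated with 5 nM dexamethasone (final) alongside test compounds for 18 h.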
Tags give direction and shape of the fitted curve or compound fluorescence and quenching.

Sequence of Glucocorticoid receptor (Homo sapiens) (P04150 whole entry, looked up): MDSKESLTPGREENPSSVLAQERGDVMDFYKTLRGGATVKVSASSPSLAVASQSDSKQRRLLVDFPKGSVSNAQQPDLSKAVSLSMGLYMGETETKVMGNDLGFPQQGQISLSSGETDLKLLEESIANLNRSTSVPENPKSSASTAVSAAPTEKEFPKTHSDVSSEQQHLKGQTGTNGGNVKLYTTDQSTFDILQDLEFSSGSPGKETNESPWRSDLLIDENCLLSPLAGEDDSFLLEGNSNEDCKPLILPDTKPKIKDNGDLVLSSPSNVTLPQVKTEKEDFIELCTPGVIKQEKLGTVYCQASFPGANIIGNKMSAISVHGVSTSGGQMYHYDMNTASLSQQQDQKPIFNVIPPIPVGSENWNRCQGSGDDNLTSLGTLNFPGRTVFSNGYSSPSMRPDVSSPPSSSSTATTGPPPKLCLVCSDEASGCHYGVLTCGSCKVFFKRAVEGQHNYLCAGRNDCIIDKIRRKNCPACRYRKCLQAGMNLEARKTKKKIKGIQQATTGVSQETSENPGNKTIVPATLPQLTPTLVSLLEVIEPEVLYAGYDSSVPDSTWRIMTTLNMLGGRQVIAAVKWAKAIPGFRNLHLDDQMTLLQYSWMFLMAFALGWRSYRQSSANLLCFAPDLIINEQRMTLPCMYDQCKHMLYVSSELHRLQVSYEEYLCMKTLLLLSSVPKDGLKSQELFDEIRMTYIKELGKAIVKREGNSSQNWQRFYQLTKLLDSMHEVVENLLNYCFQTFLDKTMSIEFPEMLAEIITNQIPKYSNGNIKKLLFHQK

On to `O=C1CCCc2c1cc1ccc3cccc4ccc2c1c34`, for which the Potency entry in test [1], in [3], in [4], in test [5], in test [6] and in [7] was “inactive” throughout. In addition, the call in [2] was inactive. For the same compound, the Potency in test [8] was 22.2 µM (active).

For `O=C(N/N=C/c1ccccc1O)c1ccncc1`, the Potency entry in test [1], in [3], in test [4] and in test [6] was “inactive” each time. In addition, in [2], the result was inactive.

As to `O=Cc1cc(O)ccc1Br`, the Potency result in test [1], in test [3], in test [4], in test [5], in test [6] and in [7] was “inactive” in each case. The Potency result in test [8] is “inactive”. Further, the compound was classed as inactive in [2].

In the case of `CCc1cc(SCc2sc(-c3ccc(C(F)(F)F)cc3)nc2CN2CCN(c3ccc(OC)cc3)CC2)ccc1OCC(=O)O`, the Potency result in [1], in [3], in test [4], in test [5], in test [6] and in test [7] was “inactive” throughout. In addition, in test [2], the outcome was inactive.

Take `O=c1cc(-c2ccc(O)cc2)oc2cc(O)cc(O)c12`: the Potency entry in test [1], in [3], in test [4], in test [5], in test [6] and in test [7] was “inactive” each time. Besides, the Potency result in [8] is “inactive”. The compound was classed as inactive in test [2]. Moreover, the Potency in test [9] was 27.9 µM (active) and 27.5 µM (active).

Turning to `O=c1cccccc1O`, the Potency entry in [1], in [3], in test [4], in test [5], in test [6] and in [7] was “inactive” in each case. Besides, in test [8], the Potency entry is “inactive”. Also, the outcome in [2] was inactive.

For `Nc1ccc2c3c(cccc13)-c1ccccc1-2`, the Potency result in test [3] and in [4] was “inactive” each time. Moreover, the Potency in test [6] was 39.8 µM [fluorescent] (active).

For `CCN1/C(=C/C=C/c2sc3ccccc3[n+]2CC)Sc2ccccc21`, the Potency entry in test [1], in test [5], in test [6] and in test [7] was “inactive” in each case. For the same compound, the compound was classed as inactive in test [2]. Besides, the Potency was 11.2 µM [fluorescent] (active) in [3] and 14.1 µM [fluorescent] (active) in test [4].

As to `O=C(Nc1ccc(Oc2ccc(Cl)cc2)c(Cl)c1)c1cc(I)cc(I)c1O`, the Potency entry in test [1], in test [3], in [4], in test [5], in test [6] and in test [7] was “inactive” in each case. In [2], the compound was called inactive.

As to `CCc1oc2ccccc2c1C(=O)c1cc(Br)c(O)c(Br)c1`, the Potency result in test [1], in [3], in test [4], in [5], in [6] and in test [7] was “inactive” throughout. The Potency result in [8] is “inactive”. The outcome in test [2] was inactive. Moreover, in [9], the Potency is 15.1 µM (active).

As to `O=C1c2ccccc2Cc2ccccc21`, the Potency result in [1], in [3], in test [4], in test [5], in [6] and in test [7] was “inactive” each time. For the same compound, in [2], the result was inactive.

For `Fc1ccc([C@@H]2CCNC[C@H]2COc2ccc3c(c2)OCO3)cc1`, the Potency result in test [1], in test [3], in test [4], in [5], in [6] and in [7] was “inactive” each time. Further, the Potency result in test [8] is “inactive”. In addition, the outcome in test [2] was inactive.

Consider `Cc1[nH]nc2c1N=C(c1ccccc1Cl)c1cc([N+](=O)[O-])ccc1N2`, for which the Potency entry in test [1], in test [3], in [4], in [5], in [6] and in test [7] was “inactive” throughout. Also, the compound was called inactive in [2].

For the compound `CCC(C)Nc1ccc(NC(C)CC)cc1` (stereo not drawn), the Potency entry in test [1], in test [3], in [4], in test [5], in [6] and in test [7] was “inactive” each time. The compound was classed as inactive in test [2].

Take `CC(=O)OCC(C)OC(C)=O` (stereo not drawn): the Potency entry in test [1], in [3], in test [4], in [5], in test [6] and in [7] was “inactive” throughout. Also, in test [2], the compound was classed as inactive.

In the case of `NC(=O)NS(=O)(=O)c1ccc(N)cc1`, the Potency result in test [1], in test [3], in [4], in test [5], in test [6] and in test [7] was “inactive” each time. Moreover, the Potency result in [8] was “inactive”. The result in test [2] was inactive.

As for `Cc1cc(N)c(S(=O)(=O)O)cc1Cl`, the Potency entry in test [1], in test [3], in test [4], in test [5], in [6] and in [7] was “inactive” in each case. In test [2], the call was inactive.

Turning to `CN(C)[C@@H]1C(=O)C(C(N)=O)=C(O)[C@@]2(O)C(=O)C3=C(O)c4c(O)ccc(Cl)c4[C@@H](O)[C@H]3C[C@@H]12`, the Potency result in test [1], in test [3], in [4], in [5], in test [6] and in test [7] was “inactive” throughout. The Potency entry in test [8] and in [9] was “inactive” each time. In addition, the compound was classed as inactive in test [2].

`CCOc1ccc2nc3cc(N)ccc3c(N)c2c1`: in test [2], the compound was called inactive. The Potency result in [3], in test [4] and in [6] was “inactive” in each case.

Consider `CCOC(=O)O[C@]1(C(=O)OCCl)CC[C@H]2[C@@H]3CCC4=CC(=O)C=C[C@]4(C)[C@H]3[C@@H](O)C[C@@]21C`, for which the Potency result in [1], in test [3], in test [4], in [5], in test [6] and in [7] was “inactive” each time. Also, the result in [2] was inactive. In [8], the Potency is 0.0756 µM (active).

Consider `ON=C1CCCC1`, for which the Potency entry in [1], in test [3], in test [4], in test [5], in test [6] and in [7] was “inactive” in each case. In test [8], the Potency result was “inactive”. The compound was classed as inactive in [2].

For the compound `C[C@@H](NCCCc1cccc(C(F)(F)F)c1)c1cccc2ccccc12`, the Potency entry in test [1], in test [3], in [4], in test [5], in test [6] and in test [7] was “inactive” each time. The result in test [2] was inactive.
